# High-throughput results from PubChem.
# Most compounds without a hit are left out; they make up all but 19% or so of the library.
# DT40 TDP1 no CPT: qHTS for Inhibitors of human tyrosyl-DNA phosphodiesterase 1 (TDP1): qHTS in cells in absence of CPT. 15% of 420,000 active. Potency, µM (series often up to 46.2 µM), inactives show top-dose activity change, negative = growth inhibition, hits mostly inhibitors. DT40 Tdp1-/- hTDP1 cells, no CPT, ATP luminescence, 48 h. AID 686978, 2013; also: potency is read from the fitted curve at half-maximal effect; % is scaled to controls: 0 for no effect and ±100 for the full control effect; nearly all actives have a fitted effect of over 55% in size
#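 Growth kinetics read by CellTiter-Glo luminescence after ≥48 hr at 37 °C. Cells: DT40 Tdp1-/- stably carrying human TDP1, 400 per well, compound exposure in the absence of CPT (DMSO vehicle).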
# MCF10A rereplic: A quantitative high throughput screen for small molecules that induce DNA re-replication in MCF 10a normal breast cells; MCF 10A DNA re-replication, Hoechst nuclear intensity, 48 h; Potency, µM (series often up to 46.1 µM), for inactives: at the highest dose activity, positive = re-replication, usual class: activators; 2.9% of 350,000 active; also: potency is read from the fitted curve at half-maximal effect; % of control where 0% means no effect; nearly all actives have a fitted effect of over 50% in size
# BCR signal inh: qHTS Assay to Find Inhibitors of Chronic Active B-Cell Receptor Signaling. ABC-DLBCL IkBa-CBG/CBR reporter, luminescence ratio, 4 h. Potency, µM (titrated, usually from 46.1 µM), for inactives: top-dose activity change, negative = inhibition, usual class: inhibitors. 0.05% of 340,000 active; active = well fitted inhibition curve with a large enough effect in the signal ratio, with a control signal flat, not every such curve was filed as active; inconclusive = small, poorly fitted or top-dose-only effect, or effect the other way, or a change in a side signal; the % refers to the signal ratio;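 also: potency is read from the fitted curve at half-maximal effect; plate controls were basal doxycycline-induced cells for no effect and cells given 10 µM MG132 for full effect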
#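 TMD8 ABC-DLBCL cells carrying doxycycline-inducible green luciferase fused to IkappaBalpha plus unfused red luciferase were exposed to compounds (up to 46 uM) for 4 hrs at 37C. Activity came from the overlap-corrected green/red luminescence ratio.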
# IL1B secr inh: qHTS for Inhibitors of Inflammasome Signaling: IL-1-beta AlphaLISA Primary Screen; activity change, % at 57.5 µM; 4.7% of 360,000 active; THP-1 LPS/ATP IL-1B secretion, AlphaLISA, 16 h; hits give low values; in the data active = activity change below about -50%; inconclusive = mostly about -30% to -49%; also: % is scaled to controls: 0 for no effect and ±100 for the full control effect
#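 Secreted IL-1B measured by AlphaLISA bead assay after 16 h compound exposure of THP-1 cells; compounds (final up to 57.5 uM) added 1 h before LPS (250 ng/mL) and ATP (1.25 mM) stimulation; lower signal means less secretion.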
# SW480 rerep: A quantitative high throughput screen for small molecules that induce DNA re-replication in SW480 colon adenocarcinoma cells. SW480 DNA re-replication, Hoechst DNA content imaging, 48 h. Potency, µM (series often up to 46.1 µM), without a hit: top-dose re-replication activation, hits mostly activators. 1.8% of 340,000 active. AID 624297, 2012; also: potency is read from the fitted curve at half-maximal effect; % of control where 0% means no effect; nearly all actives have a fitted effect of over 55% in size
#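 Image-based read-out: total Hoechst fluorescence of nuclei (405 nm excitation, 500-530 nm emission), with hits raising the fraction of high-intensity nuclei. SW480 colon cells incubated 48 hr with compounds at 37 C.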
# TDP1 cell CPT: qHTS for Inhibitors of human tyrosyl-DNA phosphodiesterase 1 (TDP1): qHTS in cells in presence of CPT. chicken DT40 Tdp1-/-;hTDP1 cells + 20 nM CPT, ATP luminescence, 48 h. Potency, µM (top dose mostly 46.2 µM), without a hit: at the top dose activity change, negative = growth inhibition, usual class: inhibitors. 12% of 420,000 active. AID 686979, 2013; also: potency is read from the fitted curve at half-maximal effect; % is scaled to controls: 0 for no effect and ±100 for the full control effect; nearly all actives have a fitted effect of over 55% in size
#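 Chicken DT40 Tdp1-/- cells stably complemented with human TDP1 were seeded at 400 cells/well in medium containing 20 nM camptothecin, exposed to pin-transferred compounds, and grown at 37 °C for at least 48 hr. Viability was read as ATP luminescence.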
# * = called active by the depositor; ? = inconclusive; nt = not tested or not shown; ! = not confirmed by another sample; [ ] = dose if it differs, or a comment. Unless noted, calls follow the shape of the dose curve; as a rule, active = well fitted curve in the direction sought with a large enough effect; inconclusive = small, poorly fitted or top-dose-only effect, or another doubt; inactive = no such curve, though single readings can be large; an effect the other way counts as inactive or inconclusive.
SMILES,DT40 TDP1 no CPT,MCF10A rereplic,BCR signal inh,IL1B secr inh,SW480 rerep,TDP1 cell CPT
CCCNC(=O)CCC(=O)N1Cc2cccc(OC)c2Oc2ncccc21,0.8%,nt,nt,nt,nt,-11.6%
O=C(CS(=O)(=O)c1cccc2nsnc12)Nc1ccccc1Cl,-23.7%,nt,nt,nt,nt,1.7%
Fc1cc(NC(=S)NCc2ccc(CNC(=S)Nc3ccc(Cl)c(F)c3)cc2)ccc1Cl,13µM*,?,?,21.1,10.7%,?
c1ccc(N/N=C(\Cc2nc3ccccc3[nH]2)c2ccccc2)cc1,?,?,?,-67.6*,15.2%,?
O=C1c2ccccc2C(O)(c2ccccc2)N1c1ccc([N+](=O)[O-])cc1Cl (configuration not stated),-19.4%,?,nt,10.2,-3.0%,-7.6%
CCN(CC)CCCNC(=O)c1cc2c(-c3ccc(Cl)cc3)nn(C)c2s1,5.8µM*,-5.3%,?,-80.7*,?,7.31µM*
CC(=O)OCC(=O)C1(O)CCC2C3CCC4=CC(=O)CCC4(C)C3C(O)CC21C (configuration not stated),-23.3%,-2.9%,nt,?,?,?
Cc1ccc2c(c1)N(CCC(=O)NC1CCCCC1C)C(=O)CO2 (configuration not stated),1.1%,-20.5%,?,13.1,-10.5%,-0.8%
Cc1cccc(C(=O)Nc2ccc(C(=O)N/N=C/c3ccc4c(c3)OCO4)cc2)c1,?,19.3%,?,9.3,3.7%,-26.3%
O=C(/C=C/c1ccco1)c1ccccc1O,-26.7%,-3.4%,3.5%,-10.0,2.2%,-4.4%
CC(=O)c1ccc(C(=O)Nc2sc3c(c2C(N)=O)CCN(Cc2ccccc2)C3)cc1,nt,nt,-3.9%,nt,nt,nt
COc1cc(OC)c(/C=C/c2ccc3ccccc3[n+]2C)c(OC)c1,0.1µM*,nt,nt,nt,nt,0.1µM*
CC(=O)Nc1ccc2c(c1)C(=O)c1ccc(Cl)cc1-2,?,-1.1%,nt,19.5,13.1%,-22.8%
O=C(O)c1cccc(Nc2nc(-c3ccccc3)nc3ccccc23)c1,-21.1%,6.9%,-0.4%,13.4,-6.2%,6.9%
COC(=O)c1ccccc1CCC(C)=O,16.4µM*,?,?,-7.5,-7.2%[9.22 µM],?
COc1ccc(CN(C)CC(=O)Nc2ccccc2C(=O)NC2CC2)cc1,?,3.6%,-17.2%,14.2,-1.8%,?
CCN(CC)c1ccc(/C=N/NC(=O)CNC(=O)C2COc3ccccc3O2)c(O)c1 (configuration not stated),3.26µM*,6.51µM*,0.4%,87.3,6.51µM*,5.8µM*
O=C(NCCCN1CCOCC1)c1cc2c(=O)[nH]c3ccccc3c2s1,?,28.7%,-0.3%,-50.5*,0.1%,?
COc1ccc(S(=O)(=O)N(C)C2(C)CCS(=O)(=O)C2)cc1OC (configuration not stated),-7.5%,-0.4%,-5.0%,12.5,-264.1%,11.4%
Cc1ccc(N=C2NC(=O)/C(=C/C=C/c3ccco3)S2)cc1,23.1µM*,?,-2.2%,0.5,-2.7%,?
CCC(C)[C@@H]1NC(=O)N(CCCN2CCCC2=O)C1=O (some centres not stated),-7.6%,-3.1%,9.1%,0.0,-2.4%,27.1%
Cc1ccc(C(C)C)c(OCC(=O)Nc2cc(-c3nc4ccccc4[nH]3)ccc2C)c1,3.66µM*,nt,nt,nt,nt,4.61µM*
CC1(C)C(C=C(Cl)Cl)C1C(=O)N/N=C/c1ccccc1F (configuration not stated),29.1µM*,13.8%,16.4%,-10.6,7.7%,?
Cc1cccc(NC(=S)N/N=C/c2cccc(O)c2)c1C,2.59µM*,?,?,7.4,7.31µM*,2.59µM*
O=C1NC(=Nc2ccccc2)S/C1=C\C=C\c1ccco1,9.2µM*,?,10.7%,-7.3,?,8.2µM*
SMILES,DT40 TDP1 no CPT,MCF10A rereplic,BCR signal inh,IL1B secr inh,SW480 rerep,TDP1 cell CPT
O=C(Nc1ccccc1N1CCCC1)C1CCN(C(=O)c2ccc(Cl)cc2)CC1,?,0.0%,15.6%,?,-1.9%,?
CCc1cccc(C)c1NC(=O)c1cc(S(=O)(=O)N2CCN(c3ccccc3)CC2)ccc1F,9.2µM*,nt,-15.0%,nt,nt,16.4µM*
Cc1ccc(-n2nc3c(=O)n(CCCC(=O)NCC(C)c4ccccc4)nc(C)c3c2C)cc1 (configuration not stated),14.6µM*,-2.3%,?,-10.7,-34.7%,?
S=c1[nH]nc(-c2ccc3ccccc3n2)n1-c1cc(Cl)cc(Cl)c1,16.4µM*,20.0%,18.4%,-4.3,-0.9%,?
Cc1nn(C)c(C)c1CN(C)S(=O)(=O)c1ccc2ccccc2c1,1.26µM*,19.6%,-18.4%,-13.9,-3.0%,2.24µM*
Cc1cc2nc(CCN(Cc3cccnc3)C(=S)Nc3ccccc3)[nH]c2cc1C,?,16.4µM*,-1.2%,-50.3*,4.3%,-28.1%
Cc1nn(C(=O)c2ccc(Br)cc2)c(C)c1S(=O)(=O)N1CCOCC1,-0.1%,nt,nt,nt,nt,-4.8%
CC(C)[C@H](NC(=O)c1c(F)cccc1F)C(=O)OCC(=O)NNC(=O)c1ccccc1,-20.4%,nt,nt,-2.1,nt,-22.4%
CCCNC(=O)c1cc(C2CCCCN2C(=O)OCC(C)C)on1 (configuration not stated),-25.9%,nt,nt,9.0,nt,-24.9%
CCOC(=O)COc1cccc2c(=O)n(CC(=O)NCc3ccc4c(c3)OCO4)ccc12,1.84µM*,?,?,-5.2,7.31µM*,1.84µM*
O=C(O)C1CC[C@@](C(=O)O)(c2ccccc2)c2ccccc21 (some centres not stated),11.0%[9.04 µM],nt,nt,nt,nt,11.2%[9.04 µM]
CC(C)C(c1nnnn1C1CCCC1)N(C)C1CCCCC1 (configuration not stated),?,-5.8%,2.9%,-9.2,-7.7%,?
COc1ccccc1CNC(=O)CSc1ccc(C)cc1,?,-0.2%,?,4.1,1.6%,?
COc1ccc(N(C)S(=O)(=O)c2cccc(C(=O)N(C)Cc3ccc(C)o3)c2)cc1,?,-0.6%,3.1%,-18.9,0.8%,?
CCCn1nc(NC(=O)c2cccc(Cl)c2)c2cc3cccc(C)c3nc21,-13.0%,nt,nt,nt,nt,?
CN[C@H]1C[C@H]2c3cc(N4CCN(C)CC4)ccc3CCN2C(=O)[C@H]1[C@H](C)O,-11.1%,nt,nt,12.0,nt,-11.7%
CC1(C(=O)NS(=O)(=O)C2CC2)CCCN(C(=O)c2c(F)cccc2F)C1 (configuration not stated),4.61µM*,nt,nt,-11.8,nt,5.17µM*
Cc1cc(/N=C/C=C2\N(C)c3ccccc3C2(C)C)n(CCC#N)n1,4.61µM*,11.7%,5.5%,-90.1*,-1.0%,5.8µM*
O=C(Nc1ccn(Cc2c(F)c(F)cc(F)c2F)n1)c1ccc(COc2ccccc2Cl)cc1,?,?,0.3%,-20.7,6.7%,?
Cc1cnc(CNC(=O)C2(C)CCCN2CC(C)C)cn1 (configuration not stated),-8.3%,nt,nt,61.1,nt,-17.6%
